Most compounds without a hit are left out; they make up all but 11% or so of the library.
HCV inh – blocks hepatitis C virus | actives 3.4% (n = 340,000) | Potency, µM (doses to about 41.8 µM), without a hit: at the highest dose activity change, negative = inhibition, hits mostly inhibitors | Huh7.5.1 HCVcc-Cre infection, luciferase reporter, 44 h
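Luciferase read-out (15 sec integration) after a 15 min room-temperature substrate step quantifies HCVcc-Cre infection. Cells, 1,000 per well, had compound added 4 h post-plating, then virus at ~0.5 moi, and were cultured 44 h.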
Pf growth 96h – inhibits malaria parasite growth, 96 h; P. falciparum luciferase reporter growth, 96 h; Potency, µM (doses to about 28.7 µM), without a hit: top-dose activity change, negative = inhibition, hits mostly inhibitors; actives 6.9% (n = 320,000); AID 504834
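Delayed-death screen, second-generation endpoint: infected erythrocytes, 2% hematocrit, 0.05% parasitemia final; 96 hours at 37 C, 5% CO2; luciferase detection reagent; luminescence decrease equals reduced growth.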
Pf growth 48h – inhibits P. falciparum growth in the first generation, 48 h; P. falciparum luciferase growth in erythrocytes, 48 h; Potency, µM (top dose mostly 28.7 µM), for inactives: at the highest dose activity change, negative = inhibition, hits mostly inhibitors; actives 5.9% (n = 310,000)
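Compounds are pin-transferred into medium, infected erythrocytes (2% hematocrit, 0.1% parasitemia final) are added, and plates sit one parasite generation at 37 C in 5% CO2. Detection reagent is then added and luminescence measured.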
AmpC inh no detg – blocks E. coli AmpC beta-lactamase in detergent-free assay | P00811 | AmpC nitrocefin hydrolysis, absorbance 480 nm, 0.0001% Triton | Potency, µM (titrated, usually from 57.1 µM), for inactives: at the highest dose activity change, negative = inhibition, actives largely listed as inhibitors | actives 0.52% (n = 330,000) | AID 485341;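 further: plate controls were no compound for no effect and no enzyme for full effect; nearly all actives have a fitted effect of over 20% in size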
Target sequence (P00811 whole entry, looked up): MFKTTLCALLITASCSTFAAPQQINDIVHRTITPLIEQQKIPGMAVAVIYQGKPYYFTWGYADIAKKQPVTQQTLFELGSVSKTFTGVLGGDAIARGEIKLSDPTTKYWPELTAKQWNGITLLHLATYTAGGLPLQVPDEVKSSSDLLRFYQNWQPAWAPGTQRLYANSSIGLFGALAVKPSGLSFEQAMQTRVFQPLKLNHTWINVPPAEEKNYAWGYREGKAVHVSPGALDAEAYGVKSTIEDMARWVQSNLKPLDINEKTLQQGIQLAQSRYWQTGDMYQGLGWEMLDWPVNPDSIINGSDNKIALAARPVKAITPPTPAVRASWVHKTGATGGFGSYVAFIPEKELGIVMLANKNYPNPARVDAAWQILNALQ
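AmpC (5.3 nM in the dispensed reagent) in 20 mM phosphate pH 7.0 with 0.01% (detergent screen) or 0.0001% Triton X-100 was preincubated with compounds for 15 min at room temperature. Nitrocefin was then added from an 800 uM solution, and hydrolysis was followed at 480 nm.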
AmpC detergent – AmpC beta-lactamase inhibition with detergent present; P00811; AmpC hydrolysis of nitrocefin, absorbance 480 nm, 0.01% Triton; Potency, µM (titrated, usually from 114 µM), for inactives: at the top dose activity change, negative = inhibition, actives largely listed as inhibitors; actives 0.041% (n = 370,000); AID 485294;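 further: 0% = no-compound wells and -100% = no-enzyme wells; nearly all actives have a fitted effect of over 25% in size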
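AmpC (5.3 nM in the dispensed reagent) in 20 mM phosphate pH 7.0 with 0.01% (detergent screen) or 0.0001% Triton X-100 was preincubated with compounds for 15 min at room temperature. Nitrocefin was then added from an 800 uM solution, and hydrolysis was followed at 480 nm.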
AMA1-RON2 inh – inhibitors of Plasmodium falciparum AMA1-RON2 interaction. AID 720542. Potency, µM (titrated, usually from 58.2 µM), without a hit: top-dose activity change, negative = inhibition, actives largely listed as inhibitors. actives 0.2% (n = 360,000). AlphaScreen AMA1-biotinylated RON2 peptide binding;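 further: 0% = vehicle wells and -100% = peptide control; nearly all actives have a fitted effect of over 45% in size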
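AMA1 (3D7) with his tag at 25 nM final met compounds first, then biotinylated RON2 peptide at 25 nM; detection used donor plus acceptor beads, 10 µg/mL apiece, read by AlphaScreen after 30 min at room temperature.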
* hit, by the source's call; ? = inconclusive; · = no result given; ! = not active in a repeat; [ ] = dose if it differs, or a comment. The call rests on the fitted dose curve; in most records, active means well fitted curve in the direction sought with a large enough effect; inconclusive means small, poorly fitted or top-dose-only effect, or another doubt; inactive means no such curve, though single readings can be large; an effect the other way counts as inactive or inconclusive. Unless noted, on the % scale 0 is the no-effect control and ±100 the full control effect; potency means the concentration at half of the fitted maximal effect.

SMILES	HCV inh	Pf growth 96h	Pf growth 48h	AmpC inh no detg	AmpC detergent	AMA1-RON2 inh
CCOC(=O)c1c(NC(=O)C2=C(C)NC(=S)NC2c2ccc(CC)cc2)sc(C)c1C (centres undefined)	?	?	?	12.6µM*	-10.7%	·
CCN1C(Nc2ccccc2)=NC[C@@H]1CC(C)C	-4.3%	30.8%	12.6%	-21.1%	-22.4%	15.2%
CN(C)C(=O)Oc1cccc([N+](C)(C)C)c1	-0.6%[8.37 µM]	4.15µM*!	?	-22.0%	?	5.5%
O=c1[nH]c2cc3c(cc2cc1CN(CC1CCCO1)S(=O)(=O)c1ccc(Cl)cc1)OCCO3 (centres undefined)	7.3%	11.7µM*	38.6%	-10.0%	-6.5%	-4.4%
CC[C@H](C)Cc1cn([C@@H](CCCN=C(N)N)C(=O)NCCCCCCCCCCC(=O)N2CCNCC2)nn1	18.5%	?	4.65µM*	102.4%	-4.9%	7.7%
Cc1nn(C2CCS(=O)(=O)C2)c(Cl)c1/C=C/C(=O)OCC(=O)c1c[nH]c2ccccc12 (centres undefined)	22.4µM*	?	?	2.4%	0.1%	5.5%
CCCCc1nc2ccccc2[nH]1	8.3%	14.4%	18.9%	-14.0%	7.5%	6.7%
CCOc1ccc2nc(Cl)c(C3CC(c4ccc(C)cc4)=NN3C(=O)CCC(=O)O)cc2c1 (centres undefined)	·	·	·	·	1.4%	·
CCN1CCN(C(=O)c2ccc3c(c2)N(Cc2cccc(Cl)c2)C(=O)c2ccccc2S3=O)CC1 (centres undefined)	·	·	·	·	6.1%	·
CC1CCCCN1C(=O)CSc1nnc2c(n1)[nH]c1ccc(F)cc12 (centres undefined)	2.6%	-5.1%	?	-2.3%	-0.7%	5.6%
C/C(=N\Nc1nc(N2CCOCC2)nc(N2CCOCC2)n1)c1cccc([N+](=O)[O-])c1	?	8.9%	10.4µM*	84.8%	-4.2%	50.7%
COc1ccccc1N1CCN(C(=O)C2CCN(S(=O)(=O)c3cnc[nH]3)CC2)CC1	·	·	·	·	-1.4%	·
COc1ccc(C(=O)Cn2nc(CNc3ccc(Br)cc3)[n+]3c2CCCCC3)cc1	-2.0%	1.85µM*	1.04µM*	116.6%	1.0%	-15.0%
CCc1ccc2[nH]cc(C(=O)OCCOC)c(=O)c2c1	16.8%	10.4µM*	1.47µM*	-9.8%	-18.6%	13.3%
O=C(NCCCN1CCCC1)c1ccc2c(c1)N(Cc1cccc(Cl)c1)C(=O)c1ccccc1S2=O (centres undefined)	?	0.0%	3.29µM*	137.5%	-18.3%	-6.8%
CC1(C)CC(=O)c2c(nc(SCC(=O)Nc3nsc(-c4ccccc4)n3)c(C#N)c2-c2ccccc2)C1	?	14.7µM*	?	-11.7%	1.5%	112.5%
COc1ccc(S(=O)(=O)N2CCCCCC2)cc1C(=O)N1CCN(c2ccccc2C)CC1	?	5.86µM*	11.7µM*	134.9%	-0.5%	-4.5%
Fc1ccccc1CSc1nncn1NC/C=C/c1ccccc1	16.9%	-7.4%	?	51.6%	-0.2%	4.9%
COC(=O)CNC(=O)c1cccc(-c2ccc(OC)cc2)c1	5.8%	2.33µM*	65.6%	37.8%	7.7%	-4.5%
CCOC(=O)c1sc(NC(=O)CSc2ncccn2)nc1C	15.8µM*	13.1µM*	50.0%	2.5%	-11.9%	11.7%
CCN(CC)CCNC(=O)c1cn(CC)c2cc(N3CCN(C(=O)c4ccco4)CC3)c(F)cc2c1=O	-9.1%	-23.8%	-18.1%	22.5%	2.8%	-4.1%
CCCn1cc(C(=O)OCC)c(=O)c2cc(F)c(F)cc21	-8.3%	2.2%	-9.5%	-20.8%	2.8%	-15.8%
CCC(Sc1nc(N)cc(N)n1)C(=O)O (centres undefined)	-8.6%	3.29µM*	·	-16.0%	?	1.5%
Cc1cccc2c(C(=O)N3CCN(c4ccccc4)CC3)cc(-c3ccncc3)nc12	-17.5%	?	8.28µM*	116.8%	-10.3%	-7.4%

Source: PubChem BioAssay (National Center for Advancing Translational Sciences (NCATS))
